Shown are actives, neighbours in structure and some others; about 4% of the full set was active somewhere.
Arbovirus anti = antivirals against arbovirus infection; inhibition, % at 10 µM; 0.37% of 200,000 active; arbovirus infection cell-based antiviral screen; AID 1251; in the data active = inhibition above about 30%
HSV replic up = HSV replication enhancement; HSV replication augmentation in cells, fold increase; maximum fold increase; 0.005% of 220,000 active; AID 1956; in the data active = maximum fold increase above about 1.5; inconclusive = no clear call, values can overlap the other calls; tested in PC3 cells
ROMK primary = modulators of human ROMK potassium channel; Tet-inducible ROMK, thallium flux fluorescence; actives lie on both sides; AID 1918; 2% of 130,000 active; B-score at 10 µM; P48048;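 active = signal ratio slope over the read window, or its plate-corrected B-score, at least 3 SD from the plate mean, either direction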;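 note: B-score of the F/F0 ratio slope over 7 to 12 s after thallium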
Target sequence (P48048 whole entry, looked up): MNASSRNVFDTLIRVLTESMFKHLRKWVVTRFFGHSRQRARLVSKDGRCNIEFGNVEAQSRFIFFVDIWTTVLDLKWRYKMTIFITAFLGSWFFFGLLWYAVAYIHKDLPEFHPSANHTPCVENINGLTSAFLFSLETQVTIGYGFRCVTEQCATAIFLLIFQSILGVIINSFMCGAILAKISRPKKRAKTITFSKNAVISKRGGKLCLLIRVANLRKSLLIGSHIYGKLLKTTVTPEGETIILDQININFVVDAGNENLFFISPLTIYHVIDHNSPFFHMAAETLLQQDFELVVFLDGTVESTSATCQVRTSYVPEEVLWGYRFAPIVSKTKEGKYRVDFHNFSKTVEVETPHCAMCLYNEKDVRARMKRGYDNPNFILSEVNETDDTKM
KCC2 mod = KCC2 (human) Cl- transport modulation. Q9H2X9. KCC2 cells, thallium flux FluoZin-2 fluorescence. B-score of Tl+ flux slope (higher = more flux/activation; lower = inhibition) at 10 µM. 2.2% of 190,000 active;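 active = thallium flux slope and its plate-corrected score both differing from the plate sample mean at a set confidence after two filtering rounds, in either direction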;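 note: slope of fluorescence scaled to starting intensity during 10 to 20 s after thallium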
Measles CPE = protection of cells from measles virus; 1.5% of 140,000 active; protection (pct of control), % at 4 µM; Measles virus-infected cells, CPE protection, absorbance; in the data active = protection mostly above about 24%, no sharp cut-off; inactive = mostly below about 26%
KCC2 sec1 = confirmation of human KCC2 transport modulators; shares compounds with KCC2 mod; HEK293-KCC2, thallium flux, FluoZin2 fluorescence; active compounds read high; normalised thallium flux (F/F0 slope) at 10 µM; 15% of 3,700 active; AID 1713;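 active = thallium flux slope above the same plate's solvent-only control mean plus 3 SD; inconclusive = the two replicate wells disagree; inactive = no significant difference from solvent-only control wells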
KCC2 bumet counter = thallium flux persisting under bumetanide in KCC2 cells, counter-screen secondary assay | shares compounds with KCC2 mod | HEK293-KCC2 + bumetanide/ouabain, thallium flux FluoZin2; active compounds read high | normalized thallium flux at 10 µM | 49% of 3,700 active | AID 1714;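 active = thallium entry rate above the same plate's blocked-transporter control wells by more than 3 SD; inconclusive = the two repeat wells disagree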;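 note: raw slope of fluorescence over initial fluorescence between 10 and 20 s after thallium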
KCC2 sec2 = KCC2 (human) modulation, second secondary assay | normalized thallium flux at 10 µM | shares compounds with KCC2 mod | HEK293-KCC2, thallium flux FluoZin2 fluorescence; actives lie on both sides; F/F0 rise rate, 10–20 s post-thallium | 23% of 3,700 active;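 active = thallium flux slope more than 3 SD above or below the plate's solvent-only control mean, mostly below; inconclusive = the two repeat wells disagreed; inactive = no significant shift from solvent-only controls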;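 note: raw slope with 0.1% DMSO as baseline and bumetanide as block control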
HEK counter1 = acts in parental HEK cells, KCC2 counter-screen. shares compounds with KCC2 mod. HEK293 parental cells, thallium flux FluoZin2, ouabain; baseline-ratio fluorescence slope, 10–20 s after thallium. AID 1716. thallium flux rate (normalised fluorescence) at 10 µM. 46% of 3,700 active;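 active = thallium flux rate significantly above the same plate's solvent-only control wells, beyond their mean plus 3 SD; inconclusive = the two replicate wells gave conflicting results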
KCC2 ouabain = modulates human KCC2 on retest with ouabain. HEK293-KCC2, thallium flux FluoZin2 fluorescence; bidirectional: low = inhibitor, high = activator. 48% of 3,700 active. raw Tl+ flux slope (below DMSO = inhibition, above = activation) at 10 µM. shares compounds with KCC2 mod. AID 1717;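 active = thallium flux slope beyond 3 SD from same-plate DMSO control mean in most replicates, usually higher, sometimes lower; inconclusive = repeat tests gave conflicting results; inactive = no significant difference from controls in most replicates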;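 note: slope of initial-normalized fluorescence between seconds 10 and 20 after thallium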
HEK counter2 = parental HEK flux effect, counter-screen 2; shares compounds with KCC2 mod; HEK293 parental, thallium flux FluoZin-2 fluorescence slope; thallium flux slope at 10 µM; 33% of 3,700 active;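 active = thallium flux slope above the same plate's solvent-control mean plus 3 SD in both duplicate wells; inconclusive = duplicate wells that disagreed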;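 note: run without ouabain in cells lacking the KCC2 cotransporter; slope of fluorescence scaled to its starting value between 10 and 20 s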
Active calls of the source: *; i = inactive; ? = inconclusive; · = no result given.

SMILES	Arbovirus anti	HSV replic up	ROMK primary	KCC2 mod	Measles CPE	KCC2 sec1	KCC2 bumet counter	KCC2 sec2	HEK counter1	KCC2 ouabain	HEK counter2
Cn1c(CSc2nc3ccccc3s2)nnc1SCC(=O)NCc1ccccn1	2	i	0.47	-4*	8	0.0069	0.0044	0.03	0.0074	?	0.0095
Cc1ccc(-c2ccc(/C=N/NC(=O)c3ccccc3O)o2)cc1	·	i	0.35	61*	·	0.02*	0.079*	0.037	0.041*	0.057*	0.015*
CCCCN(C(=O)CSc1nnc(Nc2ccccc2)s1)c1c(N)n(CCC)c(=O)[nH]c1=O	-2	·	0.48	0.24	·	·	·	·	·	·	·
COc1ccc(-c2noc(=O)n2CC(=O)N2CCC(Cc3ccccc3)CC2)cc1	-5	i	-0.45	-4.7*	·	0.0062	0.0033*	0.023*	0.0052*	0.013*	0.0075*
Cc1cccc[n+]1CC(=O)/C=C1\N(C)c2ccccc2C1(C)C	5	i	·	-0.15	9	·	·	·	·	·	·
O=C(Nc1ccccc1C(=O)Nc1nnc(C(F)(F)F)s1)c1ccccc1	·	i	·	3.2*	·	?	0.022*	0.033	?	0.019	0.011
Cc1ccc(C)c(CSc2ccc3nnc(-c4ccccn4)n3n2)c1	8	i	-1.1	-2.1	·	·	·	·	·	·	·
COc1ccc(/C(C)=N/Nc2nc3ccccc3n3cnnc23)cc1OC	·	i	-0.26	-2.3	·	·	·	·	·	·	·
COC(=O)c1cn(C(=O)c2ccccc2Cl)c2ccccc12	-9	i	-1.9	-0.43	·	·	·	·	·	·	·
CC(C)Cc1c2c([nH]c(=S)c1C#N)CCCC2	1	i	-0.0032	27*	10	0.019*	0.068*	0.037	0.034*	0.058*	0.014*
CC(C)CC(=O)NC(C)C(c1cccs1)N1CCOCC1 (stereo unspecified)	·	i	1.4	-0.02	·	·	·	·	·	·	·
CCCN(CCC)C(=S)NC(=O)c1ccc(-c2ccccc2)cc1	-19	i	·	·	33	·	·	·	·	·	·
Cc1cc(NC(=O)CCC(=O)N(Cc2ccco2)C2(C(=O)NC3CCCCC3)CCN(C)CC2)no1	7	i	·	-5.9*	5	0.0056	0.0049	0.033	0.0073	0.019	0.011
COc1ccc(/C=C2\SC(=N)N(c3nccs3)C2=O)cc1OC	-42	i	·	4.6*	5	0.0066	0.032*	0.033	0.022*	0.029*	0.019*
Cc1ccc(NC(=O)Nc2ccc(C(=O)N3CCOCC3)cc2)cc1	3	i	1.2	·	4	·	·	·	·	·	·
Cc1ccc2c(c1C)NC(=O)C21N2CCCC2C(C(=O)c2ccc3ccccc3c2)C12C(=O)Nc1ccccc12 (stereo unspecified)	·	i	·	-0.72	·	·	·	·	·	·	·
CCOC(=O)CSc1nnc(-c2ccco2)n1-c1ccccc1	-5	i	·	0.0024	23	·	·	·	·	·	·
CC(=O)Nc1ccc(S(=O)(=O)Nc2c(C)nn(-c3ccccc3)c2C)cc1	6	i	·	·	11	0.0067	0.0043	0.03	?	0.016	0.009
Cc1cccc(-n2c(-c3csc4ccccc34)n[nH]c2=S)c1	-2	i	·	17*	6	0.013*	0.069*	0.034	0.026*	0.055*	?
COc1ccc(OC)c(-c2c3c([nH]c(=S)c2C#N)CCCC3)c1	0	i	·	2.9	·	·	·	·	·	·	·
COc1cc(NC(=O)c2ccc(COc3ccccc3Br)o2)cc(OC)c1OC	-25	i	-0.011	·	9	0.0055	0.0045	0.025*	0.0061*	0.015*	0.01

Screens as filed in PubChem BioAssay.
